The source made the active and inactive calls. Calls follow the shape of the dose curve; as a rule, active = well fitted activation curve with a large enough effect; inconclusive = small, poorly fitted or top-dose-only effect, or effect the other way; inactive = flat fitted curve, though single readings scatter.
Experiment: Cellular Toxicity (caspase-3) Renal Proximal Tubule (AID 667);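 also: cells exposed to compound for 16 hours at 37 °C before detection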
Conditions: renal proximal tubule cells, primary cells freshly taken from rat, solvent-only wells 0%, staurosporine 100%; series mostly up to 91.7 µM; caspase-3 activation: at the top concentration
Source text: NIH Chemical Genomics Center [NCGC]
NIH Molecular Libraries Screening Centers Network [MLSCN]
National Institutes of Environmental Health Sciences [NIEHS]
National Toxicology Program [NTP]
We have developed a 1536-well cell-based assay for quantitative high throughput screening (qHTS) against a number of cell lines to determine in vitro caspase 3/7 activity of small molecules. This particular assay uses the primary kidney proximal tubule cells freshly isolated from rat.
NCGC Assay Protocol Summary:
The Caspase-Glo 3/7 assay (Promega) is a homogeneous method to measure caspase-3 and caspase-7 activities in cultured cells. The quantitation of caspase 3/7 activity is based on the cleavage of a peptide-aminoluciferin substrate. After caspase cleaves the substrate the free aminoluciferin is liberated and serves as the substrate of luciferase, which generates the light. The luminescent signal is proportional to the amount of caspase 3/7 activity present.
Using the Caspase-Glo 3/7 assay, the amount of caspase 3/7 activity was measured in the rat kidney proximal tubule cells with complete culture medium following compound treatment for 16 hours. The assay was performed in opaque white 1536-well plates. In the screen, staurosporine and doxorubicin were used as positive controls. Library compounds were measured for their ability to cause the activation of caspase 3/7 in the cell line, as reflected by an increase in luminescence signal, in a concentration-dependent manner. Data were normalized to the controls for basal activity (DMSO only) and 100% stimulation (10 uM staurosporine). AC50 values were determined from concentration-response data modeled with the standard Hill equation.
qHTS protocol for caspase 3/7 assay in rat kidney proximal tubule cells
[Step] [Parameter] [Value] [Description]
1. Reagent; 5 uL; 1000 rat kidney proximal tubule cells/well
2. Time; 5 hr; 37 °C incubation
4. Controls; 23 nL; doxorubicin 7 pM to 100 uM & staurosporine 1.4 pM to 20 uM
5. Time; 16 hr; 37 °C incubation
6. Reagent; 5 uL; Caspase-Glo 3/7 reagent
7. Time; 1 hr; Room Temperature
8. Detection; Luminescence; Viewlux plate reader
Keywords: caspase 3/7, apoptosis, rat kidney proximal tubule cells, luminescence, NTPHTS, NTPHTS_NCGC, NIEHS, EPA, DSSTox, MLSMR, MLSCN, NIH Roadmap, qHTS, NCGC
For [Cl][In]([Cl])[Cl], the “caspase-3 activation” value was -5.7% (inactive). In the case of Oc1cccc(O)c1, the “caspase-3 activation” value is reported as 5.63% (inactive). In the case of CN(C)CCC=C1c2ccccc2CCc2ccccc21, the “caspase-3 activation” value is reported as 4.79% (inactive). In the case of COC(=O)C1=C(C)NC(C)=C(C(=O)OC)C1c1ccccc1[N+](=O)[O-], the “caspase-3 activation” value is reported as -8.66% (inactive). With Cc1cc(CC(=O)O)n(C)c1C(=O)c1ccc(Cl)cc1 the “caspase-3 activation” value was 4.19% (inactive). For C[C@]12C[C@H](O)[C@H]3[C@@H](CCC4=CC(=O)CC[C@@]43C)[C@@H]1CC[C@@H]2C(=O)CO, the “caspase-3 activation” value was -2.01% (inactive). In the case of CC12CCC(CC1)C(C)(C)O2, the “caspase-3 activation” value is reported as 0.119% (inactive). With O=C1c2c(O)cccc2Cc2cccc(O)c21 the “caspase-3 activation” value was 12.2% (inactive). With NCCNCCNCCNCCN the “caspase-3 activation” value was 7.28% (inactive). With NC(=O)N/N=C/c1ccc([N+](=O)[O-])o1 the “caspase-3 activation” value was -14.1% (inactive). With CCCCCCCCCCCCOS(=O)(=O)O the outcome was “inactive”. In the case of CC1(C)[C@@H]2CC[C@@]1(C)C(=O)C2, the “caspase-3 activation” value is reported as -3.61% (inactive). For Cc1c(O)cccc1C(=O)N[C@@H](CSc1ccccc1)[C@H](O)CN1C[C@H]2CCCC[C@H]2C[C@H]1C(=O)NC(C)(C)C, the “caspase-3 activation” value was 4.97% (inactive). With CCCCOC(=O)c1ccc(O)cc1 the “caspase-3 activation” value was -8.4% (inactive). With NCCNCCNCCN the “caspase-3 activation” value was -0.769% (inactive). With NC(=O)c1ncn([C@@H]2O[C@H](CO)[C@@H](O)[C@H]2O)n1 the “caspase-3 activation” value was 2.42% (inactive). With COc1ccccc1O the outcome was “inactive”. In the case of Nc1ccc(S(=O)(=O)Nc2nccs2)cc1, the “caspase-3 activation” value is reported as -4.25% (inactive). With O=C1O[C@H]([C@@H](O)CO)C(O)=C1O the “caspase-3 activation” value was -5.25% (inactive). In the case of Cc1cc2nc3c(=O)[nH]c(=O)nc-3n(C[C@H](O)[C@H](O)[C@H](O)CO)c2cc1C, the “caspase-3 activation” value is reported as -9.48% (inactive).

— PubChem BioAssay (NCATS)
